Compound activity deposited in PubChem BioAssay by several laboratories.
An excerpt weighted towards active compounds, which were near 2.4% of everything screened.
TMEM16A act = TMEM16A chloride channel activators or potentiators, primary screen, cell-based, HTS; HEK293 TMEM16A/YFP-H148Q/I152L, iodide quench fluorescence; active compounds read low; B-score at 10 µM; 340,000 tested, 0.3% active; AID 623877, 2012;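 active means fluorescence-ratio B-score plate-corrected deviation score at least 3 library SD below zero, with starting fluorescence score within 5 deviations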;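 further: channel opened by trigger with iodide after compound preincubation; score built on the fluorescence ratio of max minus min over baseline; more negative score means more quench and so TMEM16A activation or potentiation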
ANO1 block = TMEM16A chloride channel inhibitors, primary screen, cell-based, HTS | Anoctamin-1 (Mus musculus), Q8BHY3 | HEK293 TMEM16A/YFP iodide influx fluorescence, ionomycin | AID 588511, 2011 | normalized B-score (activity score, 25-100; higher = stronger inhibition) at 10 µM | 310,000 tested, 1.2% active;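 active means ratio plate-corrected score three or more library SD toward inhibition, starting fluorescence score within five deviations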;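 further: score derived from kinetic fluorescence span divided by baseline fluorescence per well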
TLR9-MyD88 block = inhibitors of TLR9-MyD88 association in cells, primary screen, cell-based, CHO, BLA complementation, fluorescence. CCF4 FRET ratio. 340,000 tested, 0.21% active. Toll-like receptor 9 (Homo sapiens) + Myeloid differentiation primary response protein …. inhibition, % at 4.98 µM. AID 504734, 2011;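 active means inhibition above the mean over all tested compounds plus 3 SD, cut at about 21% in these data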
NOD2-RIPK2 inh = NOD2-RIPK2 binding disruptors in cells, primary screen, fluorescence, CHO cells, BLA complementation; Receptor-interacting serine/threonine-protein kinase 2 (Homo sapiens), O43353; inhibition, % at 4.98 µM; 360,000 tested, 0.38% active; CCF4 ratio; in the data active means inhibition above about 21%
HTR2A ag = mouse Htr2a agonists via beta-arrestin recruitment, primary screen, cell-based, luminescence. 5-hydroxytryptamine receptor 2A (Mus musculus), P35363. CHO-K1 mHTR2A beta-arrestin complementation; percent of 30 µM serotonin response. activation, % at 7.6 µM. 360,000 tested, 0.66% active. AID 624169, 2012;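 active means activation above a run cutoff, the mean activation of all tested compounds plus 3 SD, cut at about 14% in these data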
TLR4-MyD88 BLA = inhibitors of TLR4-MyD88 association in cells, primary screen, cell-based, HeLa CL3-4, BLA complementation, FRET ratio; Toll-like receptor 4 (Homo sapiens) + Myeloid differentiation primary response protein …; HeLa CL3-4 TLR4/MyD88 BLA complementation; inhibition, % at 8.4 µM; 200,000 tested, 0.18% active; AID 861, 2007; in the data active means inhibition above about 25%
Target sequence (O00206 whole entry, looked up): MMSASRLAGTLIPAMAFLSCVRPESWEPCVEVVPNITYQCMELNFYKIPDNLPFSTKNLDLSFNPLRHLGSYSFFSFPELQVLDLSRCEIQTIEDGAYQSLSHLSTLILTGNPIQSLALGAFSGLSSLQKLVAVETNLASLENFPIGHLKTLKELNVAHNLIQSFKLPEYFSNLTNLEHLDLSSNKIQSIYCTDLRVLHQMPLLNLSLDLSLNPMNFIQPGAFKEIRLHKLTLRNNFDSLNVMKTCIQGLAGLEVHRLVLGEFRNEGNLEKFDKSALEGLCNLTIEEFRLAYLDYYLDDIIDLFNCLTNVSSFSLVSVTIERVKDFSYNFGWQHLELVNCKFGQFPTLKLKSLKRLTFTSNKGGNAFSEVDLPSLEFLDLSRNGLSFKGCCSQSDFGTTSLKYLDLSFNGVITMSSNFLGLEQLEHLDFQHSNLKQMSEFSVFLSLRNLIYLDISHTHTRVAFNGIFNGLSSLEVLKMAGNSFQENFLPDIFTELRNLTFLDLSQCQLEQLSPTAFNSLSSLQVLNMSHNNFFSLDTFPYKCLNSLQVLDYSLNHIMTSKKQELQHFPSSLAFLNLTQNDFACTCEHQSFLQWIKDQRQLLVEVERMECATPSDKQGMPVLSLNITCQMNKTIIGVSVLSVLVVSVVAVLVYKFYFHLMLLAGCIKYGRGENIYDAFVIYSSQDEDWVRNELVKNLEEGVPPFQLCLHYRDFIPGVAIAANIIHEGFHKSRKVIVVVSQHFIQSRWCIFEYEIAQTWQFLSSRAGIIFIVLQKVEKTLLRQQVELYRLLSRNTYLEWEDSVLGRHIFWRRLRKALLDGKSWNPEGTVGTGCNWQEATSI
Target sequence (Q99836 whole entry, looked up): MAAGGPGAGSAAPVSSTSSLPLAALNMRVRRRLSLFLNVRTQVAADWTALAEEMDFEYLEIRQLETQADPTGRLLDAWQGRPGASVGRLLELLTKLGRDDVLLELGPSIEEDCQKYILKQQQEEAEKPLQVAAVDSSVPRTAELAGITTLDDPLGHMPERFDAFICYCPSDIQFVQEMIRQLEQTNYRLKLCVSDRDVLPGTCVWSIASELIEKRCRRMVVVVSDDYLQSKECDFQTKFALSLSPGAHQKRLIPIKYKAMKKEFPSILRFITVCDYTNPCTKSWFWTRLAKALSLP
TLR9-MyD88 cf = TLR9-MyD88 association inhibitors, retest, confirmation, cell-based, CHO, BLA complementation, fluorescence, triplicate | shares compounds with TLR9-MyD88 block | 680 tested, 51% active | AID 540250, 2011 | inhibition, % at 4.98 µM | CCF4 FRET ratio;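 active means mean inhibition across three repeats above about 21% taken from the earlier screen, limit read from the data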;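 further: blue over green emission ratio reports constitutive TLR9 MyD88 association via BLA complementation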
BLA counter-1 = beta-lactamase reporter inhibitors in CHO cells, artefact control for TLR9-MyD88 binding inhibitor project, cell-based, fluorescence; inhibition, % at 4.98 µM; CHO-BLA cells, CCF4 FRET ratio, BLA reporter; 680 tested, 7% active; shares compounds with TLR9-MyD88 block; AID 540251, 2011;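 active means mean inhibition above a 50% cutoff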;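 further: counterscreen of TLR9-MyD88 hits on CMV-driven BLA in CHO-K1 cells; higher means less blue over green ratio so more BLA blockade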
TLR9 CHO tox = CHO cell viability loss – luminescence, single concentration, cytotoxicity control for TLR9-MyD88 binding inhibitor project | shares compounds with TLR9-MyD88 block | TLR9-MyD88 CHO cells cytotoxicity | inhibition, % at 4.98 µM | 680 tested, 39% active | AID 588336, 2011; in the data active means inhibition above about 11%
TMEM16A reconf = TMEM16A chloride channel inhibitors, confirmation, cell-based, re-confirmation; inhibition, % at 10 µM; HEK293 TMEM16A/YFP-H148Q, iodide quench fluorescence; ionomycin added to raise cell calcium; 2,300 tested, 39% active; AID 652189, 2013; shares compounds with ANO1 block;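 active means mean duplicate percent inhibition, scaled so buffer wells are 0 and the reference blocker 100, over three buffer SD above buffer mean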
HEK293 Ca mobil = calcium mobilization in TMEM16A/YFP HEK293 cells, confirmation, counter-screen for TMEM16A inhibitor project; shares compounds with ANO1 block; Fluo4 calcium mobilization; calcium response (% of ionomycin), % at 10 µM; 2,300 tested, 2% active; AID 652231, 2013;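 active means duplicate-averaged calcium signal over 20% of the ionomycin maximum, relative to buffer baseline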;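 further: each well's signal is peak minus trough fluorescence divided by its pre-addition baseline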
Parental YFP cnt = iodide YFP quench changes in parental YFP-HEK293, counter-screen for TMEM16A inhibitor project, cell-based; shares compounds with ANO1 block; 2,300 tested, under 10 active; YFP ratio F(max-min)/F0 at 10 µM; ionomycin;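 active means yellow fluorescent protein signal ratio exceeding the buffer control mean by over 5 SD of those controls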;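 further: ratio is mean of duplicate wells from kinetic YFP trace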
ClC-1 inh = ClC-1 chloride channel inhibition, selectivity assay for TMEM16A inhibitor project, cell-based, voltage-dependent ClC-1; shares compounds with ANO1 block; CHO ClC-1-YFP, iodide influx fluorescence quench; iodide control reads 0, buffer control 100; ratio percent, % at 10 µM; 2,300 tested, under 10 active; AID 652236, 2013;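 active means duplicate-mean ratio percent above the mean of iodide-only control wells, which defines zero, plus 5 of their SD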;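 further: higher percent means stronger block of ClC-1 iodide influx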
OPRM1 ag = OPRM1 agonists via beta-arrestin recruitment, confirmation, counter-screen for mouse HTR2A agonist project, cell-based, luminescence, single concentration | activation, % at 9.3 µM | 2,300 tested, 5.3% active | AID 624380, 2012 | U2OS OPRM1 beta-arrestin PathHunter; DMSO 0%, DAMGO 9.3 µM 100% | shares compounds with HTR2A ag;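 active means mean activation above the mean of DMSO-only wells plus 3 SD, cut at about 0.5% in these data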
m5-HT2A ag conf = mouse HTR2A agonists, beta-arrestin recruitment, confirmation, cell-based, luminescence, CHO-K1 PathHunter, triplicate; 2,300 tested, 19% active; AID 624381, 2012; DMSO 0%, 30 µM serotonin 100%; activation, % at 7.6 µM; shares compounds with HTR2A ag;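 active means mean activation across triplicates above the hit threshold derived in the original primary screen, cut at about 15% in these data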
NOD2 RIPK2 conf = NOD2-RIPK2 binding disruptors, retest, confirmation, fluorescence, CHO cells, BLA complementation, triplicate. shares compounds with NOD2-RIPK2 inh. CCF4 FRET. inhibition, % at 4.98 µM. 1,200 tested, 70% active. AID 624370, 2012;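 active means mean inhibition across replicates above a set limit taken from the earlier primary screen, cut at about 21% in these data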
BLA counter-2 = NOD2-RIPK2 counterscreen BLA reporter activity; shares compounds with NOD2-RIPK2 inh; CHO BLA reporter, CCF4 FRET ratio; inhibition, % at 4.98 µM; 1,200 tested, 57% active; AID 624371;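 active means mean inhibition above the low-control mean inhibition plus three low-control SD, cut at about 11% in these data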
A number is an active result; i = inactive; nt = no result given.

SMILES	TMEM16A act	ANO1 block	TLR9-MyD88 block	NOD2-RIPK2 inh	HTR2A ag	TLR4-MyD88 BLA	TMEM16A reconf	HEK293 Ca mobil	Parental YFP cnt	ClC-1 inh	others
COC(=O)C1=C(c2ccc(OCc3ccccc3)cc2)C[C@@H]2CC[C@H]1N2C(=O)NCc1cccc(OC)c1	i	nt	i	i	i	nt	nt	nt	nt	nt
CC(C)NS(=O)(=O)c1ccc(OCC(=O)N2CCN(Cc3ccc4c(c3)OCO4)CC2)c(Cl)c1	i	i	i	i	i	i	nt	nt	nt	nt
CCOc1ccc(-n2c(O)c(/C=C3\C=Nc4ccccc43)c(=O)[nH]c2=O)cc1	i	i	i	i	i	nt	22%	40%	i	i
CC(C)CNC(=O)c1c(N)n(Cc2ccco2)c2nc3ccccc3nc12	i	i	i	i	i	i	18%	i	i	i
CC(C)=CCc1c(O)cc2c(c1O)C(=O)CC(c1ccc(O)cc1)O2 (centres undefined)	i	100	i	i	i	nt	i	i	i	i
CCCCn1c(O)c(C(C)=NCCN2CCCCC2)c(=O)[nH]c1=O	i	i	i	i	i	i	i	i	i	i
COCCCNC(=O)c1c(N)n(Cc2ccco2)c2nc3ccccc3nc12	i	i	nt	i	i	nt	nt	nt	nt	nt
CCOC(=O)c1c(-c2ccc(OC)cc2)oc2ccc(OC(=O)N(C)C)cc12	i	100	i	i	i	i	i	i	i	i
CC(O)C1C=CC=CC(=O)OC2CC3OC4C5OC5(C)C(O)CC4(COC(=O)C(O)C(C)CCO1)C2(C)C31CO1 (centres undefined)	i	nt	i	i	i	nt	nt	nt	nt	nt
Cc1cc(OC(=O)c2cccs2)c2c3c(c(=O)oc2c1)CCCC3	i	i	i	i	i	i	nt	nt	nt	nt
CCCNC(=O)c1c(N)n(Cc2ccco2)c2nc3ccccc3nc12	nt	i	nt	nt	nt	i	i	i	i	i
O=C(/C=C/c1ccc2c(c1)OCO2)c1c(O)n(CCC2=CCCCC2)c(=O)[nH]c1=O	i	i	i	i	i	i	nt	nt	nt	nt
CCCCCCC(C)(C)c1ccc([C@@H]2C[C@H](O)CC[C@H]2CCCO)c(O)c1	i	100	i	i	29	nt	i	i	i	i	OPRM1 ag=0.8;m5-HT2A ag conf=23
COc1ccc(OC)c(CC(=O)O)c1	-4.9	25	i	i	i	i	i	i	i	i
CN(C)c1ccc(C2C3C=CC(C3)C2(C#N)C(=O)O)c(Br)c1 (centres undefined)	i	i	i	i	i	nt	nt	nt	nt	nt
CN1CCN(C(=O)COc2ccc(S(=O)(=O)Nc3ccc(F)cc3)cc2)CC1	i	i	i	i	i	nt	nt	nt	nt	nt
C=C1C(=O)O[C@@H]2C[C@@H](C)[C@@H]3C4OC4C(=O)[C@@]3(C)[C@@H](O)[C@H]12 (some centres undefined)	i	i	24	55	i	nt	nt	nt	nt	nt	TLR9-MyD88 cf=26;BLA counter-1=i;TLR9 CHO tox=100;NOD2 RIPK2 conf=52;BLA counter-2=23
O=C1C(=O)N(c2ccccc2)P(=O)(N(CCCl)CCCl)N1c1ccccc1	i	nt	i	i	i	nt	nt	nt	nt	nt
CC=CC(C)=CC(C)C(=O)CC(O)CC1CC(=O)NC(=O)C1 (centres undefined)	nt	nt	i	i	i	nt	nt	nt	nt	nt
Cc1oc2ccc(OC(=O)N(C)C)cc2c1C(=O)OC(C)C	i	i	i	i	i	i	nt	nt	nt	nt
Cc1ccc(N)c(C(=O)c2ccc(Br)cc2)c1	i	100	i	i	i	i	i	i	i	i
CC(C)N1OC2CC1c1nc3ccccc3n1C2 (centres undefined)	i	25	i	i	i	nt	i	i	i	i
CCc1sc(C(=O)N2CCC3(CC2)OCCO3)cc1Br	i	100	i	i	i	i	i	i	i	i
Cc1cc(OC(=O)c2ccco2)c2c3c(c(=O)oc2c1)CCCC3	i	100	i	i	i	i	i	i	i	i
